From PubChem BioAssay (EPA / NIEHS)
Results filed as inconclusive are left out. The source holds several records for some structures; these can differ, active in one and inactive in another. The source made the active and inactive calls. How the source made its calls: active means hit-call score of the fitted dose curve at least 0.9, where 1 is the maximum; inconclusive means response in the unintended direction; inactive means score below 0.9.

Assay: CCTE_Simmons_MITO_viability: CellTiter-Glo Viability Assessment for CCTE's HepG2 Seahorse XF Respirometric Screening Assay [post-hoc], Simmons Lab (AID 2284007);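 on AC50: cells exposed to chemical for 90 min before the ATP read; actives lower ATP signal relative to DMSO baseline meaning reduced viability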
Method: CCTE_Simmons_MITO is cell-based, respirometric assay using HepG2 cells and a Seahorse XF Analyzer to measure oxygen consumption rates over four temporal phases spanning a total of 72 minutes: pre-injection (pre-treatment), basal (following test compound injection), maximal (following FCCP uncoupler injection), and inhibited (following rotenone/antimycin A injection)CCTE_Simmons_MITO_viability is one of 4 assay components measured from the CCTE_Simmons_MITO assay. It is designed to make measurements of ATP content, a form of viability reporter, as detected with bioluminescence signals by Luciferase-coupled ATP quantitation technology. Data from the assay component CCTE_Simmons_MITO_viability was analyzed at the endpoint, CCTE_Simmons_MITO_viability, in the positive analysis fitting direction relative to DMSO as the negative control and baseline of activity. Using a type of viability reporter, measures of ATP content for loss-of-signal activity can be used to understand the viability. To generalize the intended target to other relatable targets, this assay endpoint is annotated to the cell cycle intended target family, where the subfamily is cytotoxicity.
Test chemicals were administered as a titrated series of 7 concentrations from 125 nM up to 100 uM [final] for 90 minutes prior to single endpoint detection. Three biological replicates of technical singles were run for every chemical concentration tested. Dimethylsulfoxide [DMSO] was used as the vehicle control. Dichlone [DCNQ] was used as the positive control and was administered as a titrated series of 8 concentrations from 10 nM up to 100 uM [final].

| Structure (SMILES) | outcome | AC50 |
| --- | --- | --- |
| CC(C)Oc1cc(-n2nc(C(C)(C)C)oc2=O)c(Cl)cc1Cl | inactive |  |
| N#CC(CCc1ccc(Cl)cc1)(Cn1cncn1)c1ccccc1 (stereo unspecified) | inactive |  |
| COC(=O)N(OC)c1ccccc1COc1ccn(-c2ccc(Cl)cc2)n1 | inactive |  |
| CCc1nn(C)c(C(=O)NCc2ccc(C(C)(C)C)cc2)c1Cl |  | 0.217 µM (active) |
| Cc1ccc(-c2c(Cl)nc(C#N)n2S(=O)(=O)N(C)C)cc1 | inactive |  |
| CC(C)(C)c1ccc(CSc2cnn(C(C)(C)C)c(=O)c2Cl)cc1 |  | 0.411 µM (active) |
| CC1COC(Cn2cncn2)(c2ccc(Oc3ccc(Cl)cc3)cc2Cl)O1 (stereo unspecified) | inactive |  |
| C=CCC1=C(C)C(OC(=O)C2C(C=C(C)C)C2(C)C)CC1=O (stereo unspecified) | inactive | 5.17 µM (active) |
| CON(C)C(=O)Nc1ccc(Cl)c(Cl)c1 | inactive |  |
| COP(=S)(OC)Oc1nc(Cl)c(Cl)cc1Cl |  | 19.8 µM (active) |
| CCCN(CCC)c1c([N+](=O)[O-])cc(S(N)(=O)=O)cc1[N+](=O)[O-] | inactive |  |
| C=CCC1=C(C)[C@@H](OC(=O)[C@@H]2[C@@H](C=C(C)C)C2(C)C)CC1=O | inactive |  |
| N#Cc1cc(Br)c(O)c(Br)c1 |  | 10.8 µM (active) |
| CCCCNC(=O)OCC#CI | inactive |  |
| OC(c1ccc(Cl)cc1)(c1cncnc1)c1ccccc1Cl (stereo unspecified) | inactive |  |
| O=C(Nc1ccccc1)Nc1ccnc(Cl)c1 | inactive |  |
| CO/C=C(/C(=O)OC)c1ccccc1Oc1cc(Oc2ccccc2C#N)ncn1 | inactive |  |
| COc1nc(NC(C)C)nc(NC(C)C)n1 | inactive |  |
| N#Cc1nn(-c2c(Cl)cc(C(F)(F)F)cc2Cl)c(N)c1S(=O)C(F)(F)F (stereo unspecified) | inactive |  |
| CCCC1COC(Cn2cncn2)(c2ccc(Cl)cc2Cl)O1 (stereo unspecified) |  | 26.5 µM (active) |
